High-throughput results from PubChem BioAssay.
JMJD2A Tudor = JMJD2A Tudor domain (human) inhibition. O75164. AlphaScreen JMJD2A-Tudor / H3K4me3 peptide binding. Potency, µM (series often up to 114 µM), inactives show at the top dose activity change, negative = inhibition, most hits filed as inhibitors. hit rate 4.4% among 390,000. AID 504339; also: % is scaled to controls: 0 for no effect and ±100 for the full control effect; nearly all actives have a fitted effect of over 50% in size
L3MBTL1 inh = inhibitors of human L3MBTL1; Q9Y468; AlphaScreen L3MBTL1–H3K9me1 peptide binding; Potency, µM (titrated, usually from 57.1 µM), for the others: top-dose activity, negative = inhibition, actives largely listed as inhibitors; hit rate 0.66% among 230,000; AID 485360; also: % is scaled to controls: 0 for no effect and ±100 for the full control effect; nearly all actives have a fitted effect of over 60% in size
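AlphaScreen assay: L3MBTL1 (50 nM final) was preincubated 30 min at room temperature with biotinylated H3(1-15)K9me1 peptide (75 nM final), then 30 min with library compounds; streptavidin donor and nickel chelate acceptor beads (10 ug/mL final) added, 30 min dark.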
BAZ2B inh = inhibitors of human BAZ2B bromodomain; Q9UIF8; AlphaScreen BAZ2B-H3K14Ac peptide displacement; Potency, µM (titrated, usually from 114 µM), for inactives: at the highest dose activity change, negative = inhibition, usual class: inhibitors; hit rate 4.4% among 360,000; also: % is scaled to controls: 0 for no effect and ±100 for the full control effect; nearly all actives have a fitted effect of over 60% in size
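AlphaScreen displacement of biotin-H3(5-23)K14Ac peptide (50 nM final) from BAZ2B (50 nM final) in PBS pH 7.4, 0.01% Tween-20; complex preformed 30 min RT, then compounds (top 110 uM) 30 min RT, beads 20 min dark.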
Sfp inh = blocks B. subtilis Sfp PPTase activity; Q9F4F7; Biochemical Sfp PPTase activity, qHTS; Potency, µM, for inactives: largest response in the series, negative = inhibition, most hits filed as inhibitors; hit rate 3.5% among 310,000;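 also: the enzyme is Sfp with the accession as filed and its product quenches rhodamine fluorescence; 0% = enzyme reaction without inhibitor and -100% = no enzyme wells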
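Buffer: 50 mM Hepes-Na pH 7.6, 10 mM MgCl2, 0.01% Nonidet P-40, 0.01% BSA. Enzyme 15 nM, pre-exposed to compound 15 min; substrates then added and fluorescence change tracked over 30 min.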
HP1b chromo inh = blocks HP1-beta chromodomain binding to methylated histone tails; Potency, µM (top dose mostly 114 µM), inactives show top-dose activity change, negative = inhibition, usual class: inhibitors; AlphaScreen HP1-beta / biotin-H3K9me3 peptide binding; hit rate 0.56% among 390,000; also: nearly all actives have a fitted effect of over 70% in size
Target sequence (P83916 whole entry, looked up): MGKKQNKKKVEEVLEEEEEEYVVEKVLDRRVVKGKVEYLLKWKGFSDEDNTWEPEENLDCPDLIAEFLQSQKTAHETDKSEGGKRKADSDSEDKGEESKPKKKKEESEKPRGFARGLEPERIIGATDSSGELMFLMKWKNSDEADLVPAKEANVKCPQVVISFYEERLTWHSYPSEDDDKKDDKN
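Compound inhibition of the preformed complex between 50 nM HP1-beta and 50 nM biotinylated H3K9me3 peptide was read by AlphaScreen. Buffer was PBS pH 7.4 with 0.01% Tween-20. Incubations ran 30 min at room temperature, with 10 ug/mL donor/acceptor beads.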
G9a inh = blocks human histone lysine methyltransferase G9a. G9a H3K9 monomethylation, AlphaScreen, 2 h. hit rate 8.8% among 350,000. Potency, µM (highest dose often 102 µM), for inactives: top-dose activity, negative = inhibition, hits mostly inhibitors. Q96KQ7; also: % is scaled to controls: 0 for no effect and ±100 for the full control effect; nearly all actives have a fitted effect of over 75% in size
Target sequence (Q96KQ7 913-1193 limits assumed): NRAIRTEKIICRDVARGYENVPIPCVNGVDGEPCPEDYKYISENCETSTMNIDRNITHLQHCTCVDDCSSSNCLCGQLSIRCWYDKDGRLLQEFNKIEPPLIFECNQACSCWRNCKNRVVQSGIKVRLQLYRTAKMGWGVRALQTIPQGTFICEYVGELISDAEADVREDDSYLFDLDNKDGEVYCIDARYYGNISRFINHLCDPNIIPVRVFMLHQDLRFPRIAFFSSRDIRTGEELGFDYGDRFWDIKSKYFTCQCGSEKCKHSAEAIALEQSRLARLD
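AlphaScreen read-out: biotin-H3K9 peptide (500 nM) methylation by 20 nM enzyme with 20 uM SAM, 2 h at room temperature after 15 min compound preincubation; anti-monomethyl H3K9 antibody plus donor/acceptor beads, 10 min dark.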
The depositor's hits bear a star; ? = inconclusive; / = not tested or not shown; ! = not active in a repeat; [ ] = remark or other dose. The list is not random: actives were taken first. Their share in the collection is about 12%. Calls follow the shape of the dose curve; as a rule, active = well fitted curve in the direction sought with a large enough effect; inconclusive = small, poorly fitted or top-dose-only effect, or another doubt; inactive = no such curve, though single readings can be large; an effect the other way counts as inactive or inconclusive. Potency is read from the fitted curve at half-maximal effect.

SMILES | JMJD2A Tudor | L3MBTL1 inh | BAZ2B inh | Sfp inh | HP1b chromo inh | G9a inh
S=C(NCCc1ccccc1)Nc1ccc(Br)cc1 | -3% | 4% | -5% | 0% | 34% | 43%[59 µM]
CN(C)CCNC(=O)COc1ccc(Cl)cc1Cl | ? | 11% | 1% | -5% | 17% | 50µM*
Cc1n(-c2ccccc2)c2ccc(Cl)cc2[n+]1CCO | ? | 8% | -17% | -9% | -20% | 8.9µM*
C/C=C\C=C\C(=O)Nc1cccc(C2=NOC3(C2)C[C@@H](C(N)=O)N(C(=O)C(c2ccccc2)c2ccccc2)C3)c1 (stereo partly specified) | -36% | / | ? | 18µM* | 15% | ?
Cc1c(Cl)c(C(F)F)nn1CC(=O)NC1C(=O)N2C(C(=O)O)=C(CSc3nnnn3C)CSC12 (stereo unspecified) | -30% | / | -38% | ? | 7% | 28µM*
CCOC(=O)c1c(C)sc(-c2c(-c3cc(C)ccc3C)[nH]c3c2c(=O)n(C)c(=O)n3C)c1O | ? | / | 79µM* | / | 5% | ?
COc1ccc(N2C(=O)/C(=C/N(C)C)NC2=S)cc1 | 18µM* | 0% | -12% | 56µM* | ? | 3.5µM*
CN(C)C(=O)c1ccc(-c2nccc(N(C)Cc3ccco3)n2)cc1 | / | / | / | -5% | / | 2%[0.501 µM]
c1ccc(-c2nc3ccccc3[nH]2)nc1 | ? | -5% | -7% | ? | 22% | -11%
COn1cnnc1-c1ccccc1 | -7% | -6% | 7% | -10% | 27% | 13µM*
COCCSc1nnc(NS(=O)(=O)c2ccc(F)cc2)s1 | -12% | 1% | -27% | -8% | 36% | 32µM*
COc1ccc(-c2cc3nc(C4CCN(C(=O)OC(C)(C)C)CC4)c(C(=O)O)cn3n2)cc1 | -11% | 6% | -32% | 2% | 20% | 79µM*
O=C(CCCn1c(=S)[nH]c2cc3c(cc2c1=O)OCO3)N1CCN(C2CCCCC2)CC1 | 79µM* | 3% | -27% | -4% | 25% | ?
O=C(Cn1cc(S(=O)(=O)Cc2ccc(F)cc2)c2ccccc21)NCc1ccccc1Cl | -28% | / | 1% | / | 17% | -6%[59 µM]
Clc1ccccc1CN1CCN(/N=C/c2ccncc2)CC1 | ? | ? | 45µM* | 1% | -6% | 45µM*
CCOC(=O)C1=C(COC(=O)CCCOc2ccccc2)NC(=O)NC1C (stereo unspecified) | -14% | -3% | -2% | / | 29% | 4%
CCCN1C(=O)/C(=C/c2ccc3c(c2)OCO3)NC1=S | -23% | / | -28% | 12% | 35% | 9%[59 µM]
Cc1ccc(N2CC(NC(=O)C(=O)c3c(C)[nH]c4ccccc34)CC2=O)cc1 (stereo unspecified) | -12% | -6% | 10% | / | 11% | -6%
CCOc1ccccc1OCCC(=O)OCC(=O)Nc1c(C)nn(-c2ccccc2)c1C | -12% | 1% | 7% | / | 29% | 56µM*
CC1CCCN(C(=O)COC(=O)c2ccc3[nH]c4c(c3c2)CCCC4)C1 (stereo unspecified) | -9% | -9% | 50µM* | / | -5% | ?
CC(=O)c1cccc(NC(=O)c2c(C)nn(-c3ccc(F)cc3)c2-n2cccc2)c1 | 0% | / | -26% | / | 53% | 2%[59 µM]
CCCCN(CC)CCCNC(=O)c1sc2nc3n(c(=O)c2c1C)CCCCC3 | -8% | / | -4% | / | 28% | 8.9µM*
CCn1c(-c2ccc(F)cc2)n[nH]c1=S | 5µM* | / | 10% | -25% | 25% | ?
COc1ccccc1NS(=O)(=O)c1cc(NC(=O)C(C)C)ccc1N1CCCCC1 | ? | 5% | / | 40µM* | ? | 8.9µM*
COc1cccc(CN2C[C@]34C=C[C@@H](C[C@@H]3S2(=O)=O)O4)c1 | -11% | / | 6% | 89µM* | 26% | 0%[59 µM]
SMILES | JMJD2A Tudor | L3MBTL1 inh | BAZ2B inh | Sfp inh | HP1b chromo inh | G9a inh
CN1CCCCc2c1nc1ccccc1c2N (tested in a mixture with another compound) | -7% | -5% | -5% | 10% | 35% | ?
CCOc1ccc(-n2nc3ccc(NC(=O)c4cccc(F)c4)cc3n2)cc1 | -6% | / | -16% | / | 46% | 4%[59 µM]
O=C(/C=C/c1ccco1)c1cccnc1 | ? | / | -33% | 50µM* | 0% | 40µM*
O=C(c1cc(C(F)(F)F)cc(C(F)(F)F)c1)N1CCC2(CC1)CN(c1ccccn1)C2 | / | / | / | 14% | / | 7%[12.7 µM]
Fc1ccc(F)c(C2=NNC(=Nc3ccccc3F)SC2)c1 | -34% | -17% | -31% | -21% | -7% | 10%[59 µM]
Clc1cccc(CSc2ccc(-c3cccs3)nn2)c1 | 79% | / | 112% | / | 112% | 135%[59 µM]
O=c1cc(CN2CCN(Cc3ccccc3)CC2)c2cc(Cl)ccc2o1 | -21% | -1% | 7% | 11% | 35% | 45µM*
Cn1c2ccccc2c2cnn(CC(=O)NCCCN3CCCCC3)c(=O)c21 | -1% | / | 3% | / | 23% | 0%[59 µM]
CC1=C(C(=O)OCc2ccccc2)C(c2ccc(N(C)C)cc2)NC(=O)N1 (stereo unspecified) | ? | -27% | ? | 2% | -24% | 10µM*
CCc1cc(/C(Cc2ccc3ccccc3n2)=N\O)c(O)cc1O | ? | -12% | ? | 13% | -8% | -34%
CSc1ccc(/C=N\Nc2nncn2N)cc1 | -18% | / | -8% | 79µM* | 32% | ?
COCCn1nnnc1C(c1ccc(OC)c(OC)c1)N1CCN(C(=O)c2ccco2)CC1 (stereo unspecified) | -14% | / | -4% | -5% | -2% | -18%
Clc1ccc(-c2nnc(-c3ccco3)nc2N2CCCCC2)cc1 | 45µM* | -22% | 50µM* | ? | -18% | 10µM*
CCOc1ccccc1NC(=O)NC1(C(=O)NCc2cccnc2)CCCCC1 | -7% | / | 0% | 12% | 13% | 6%
Cc1cc(C)c(C(=O)CSc2nnc(N)s2)c(C)c1 | -22% | / | -7% | 8% | -20% | 25µM*
CCc1nc2sccc2c(=O)[nH]1 | 1% | 8% | -3% | 19% | 26% | 6%
CCOC(=O)c1sc2nc(-c3ccco3)c3c(c2c1N)CC(C)(C)OC3 | -24% | -3% | -11% | 8.9µM* | 20% | ?
Cc1n[nH]c(C)c1CCCCOc1ccccc1 | -32%[57.1 µM] | 4% | -20% | 5% | 13% | 50µM*
O=C(Nc1cccc(C(F)(F)F)c1)C1CCN(S(=O)(=O)c2cccc3nsnc23)CC1 | -30% | / | / | / | 36% | -19%[59 µM]
Clc1ccccc1C(c1ccccc1)(c1ccccc1)n1ccnc1 | 28µM* | ? | 22µM* | -60% | -16% | 4%[59 µM]
